Assay results from PubChem BioAssay.
Active and inactive are the calls of the source.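 Rule for the calls, unless noted: active = inhibition above 20% together with a positive visual image hit; inconclusive = visual image hit but inhibition not above 20%; inactive = no visual image hit.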

Columns and labels:
[1] = inhibitors of TNFa-induced NFkB p65 translocation, primary screen, imaging, HUVEC, MLSMR starter and 10KST1 sets (AID 438); conditions: HUVEC TNFa-induced p65 nuclear translocation; cell count: measured here: nuclei count (cytotoxicity indicator), at 2.08 µM; inhibition: at 2 µM, stronger effect = higher value, 0% TNFa-plus-vehicle, 100% no-TNFa wells;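 note: compound added about 3h40 before a 20 min TNFalpha stimulation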;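 for inhibition: signal is the nuclear over cytoplasmic p65 intensity ratio per well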
[2] = reduction of polyQ htt aggregates in cells – imaging, exon1htt(103Q)mCFP cells, high-content imaging, primary screen (AID 483;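 active = visual image review flags a hit and inhibition of aggregation exceeds 20%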;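 note: compound exposure lasted 3 days before fixation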;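 for nuclei count: percent of the per-plate median nuclei count of sample wells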); conditions: exon1htt(103Q)mCFP cell line, aggregate imaging, at 2 µM; inhibition of aggregation: stronger effect = higher value; nuclei count: measured here: cell count, toxicity
[3] = endothelial E-selectin expression blockers – imaging, HUVEC, immunofluorescence, MLSMR starter and 10KST1 sets, primary screen (AID 487;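 active = visually confirmed hit in the image check and inhibition above 20%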;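 for inhibition: signal is fraction of cell area covered by stained E-selectin grains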;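 for nuclei count: 100% = median nuclei count of all wells on the same plate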); conditions: HUVEC TNFalpha-induced E-selectin immunofluorescence imaging, at 2 µM; inhibition: stronger effect = higher value; nuclei count: measured here: cell number, toxicity
[4] = target: Voltage-gated potassium channel subunit beta-2 (Rattus norvegicus) (UniProt P62483); test: inhibitors of rat Kvbeta2 reductase activity – biochemical, NADPH fluorescence, primary screen (AID 622;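 active = fluorescence slope higher than the sample average by over 3 SD, cut at about -0.22 in these data, passing the limit was not always enough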;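 note: slope of raw intensity against log time taken from 70 to 1610 s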); conditions: recombinant KvBeta, 4-cyanobenzaldehyde reduction, at 10 µM, stronger effect = higher value
Voltage-gated potassium channel subunit beta-2 (Rattus norvegicus), sequence (P62483 whole entry, looked up): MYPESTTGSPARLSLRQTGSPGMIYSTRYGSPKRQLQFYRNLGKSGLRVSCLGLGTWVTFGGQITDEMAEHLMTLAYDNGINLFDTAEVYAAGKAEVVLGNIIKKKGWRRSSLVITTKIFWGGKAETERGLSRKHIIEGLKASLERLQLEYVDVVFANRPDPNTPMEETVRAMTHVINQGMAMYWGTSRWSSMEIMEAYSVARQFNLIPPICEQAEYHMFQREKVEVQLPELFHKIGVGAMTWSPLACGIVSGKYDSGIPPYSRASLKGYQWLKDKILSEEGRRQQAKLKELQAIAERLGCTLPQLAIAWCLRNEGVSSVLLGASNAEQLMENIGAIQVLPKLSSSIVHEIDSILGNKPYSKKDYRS

[5] = target: Voltage-gated potassium channel subunit beta-2 (Rattus norvegicus) (UniProt P62483); test: enhancers of rat Kvbeta2 NADPH turnover – biochemical, NADPH fluorescence, primary screen (AID 623;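 active = NADPH fluorescence slope more negative than the mean of all samples by about 3 SD, 99.7% confidence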;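 note: fluorescence intensity change per second fitted from 20 to 320 s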); conditions: Recombinant KvBeta, NADPH fluorescence decrease slope, 10 min; at 10 µM; stronger effect = lower value
[6] = target: Alpha-2C adrenergic receptor (Homo sapiens) (UniProt P18825); test: compounds altering alpha2C-coupled GIRK flux – cell-based, HEK293 alpha2C/GIRK1/2, thallium flux, primary screen (AID 624;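 active = fluorescence slope after compound addition differing from the mean of all screened samples at 99.7% confidence, in either direction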;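 note: slope of fluorescence ratio to pre-addition baseline per second over 15 to 24 s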); conditions: thallium flux BTC fluorescence, at 10 µM, actives lie on both sides
Alpha-2C adrenergic receptor (Homo sapiens), sequence (P18825 whole entry, looked up): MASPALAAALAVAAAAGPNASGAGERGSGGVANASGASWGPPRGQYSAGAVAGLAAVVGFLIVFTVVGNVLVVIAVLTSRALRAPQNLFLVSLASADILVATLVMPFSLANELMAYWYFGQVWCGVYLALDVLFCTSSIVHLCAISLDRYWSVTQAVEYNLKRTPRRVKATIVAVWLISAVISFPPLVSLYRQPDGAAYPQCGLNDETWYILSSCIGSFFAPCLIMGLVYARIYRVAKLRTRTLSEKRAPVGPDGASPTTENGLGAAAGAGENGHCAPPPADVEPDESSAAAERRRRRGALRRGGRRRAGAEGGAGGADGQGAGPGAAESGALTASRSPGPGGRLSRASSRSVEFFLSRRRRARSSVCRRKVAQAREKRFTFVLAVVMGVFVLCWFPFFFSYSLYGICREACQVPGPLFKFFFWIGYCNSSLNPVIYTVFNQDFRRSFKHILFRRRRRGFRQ

[7] = blockers of RIG-like receptor reporter activation – cell-based, Sendai virus stimulus, luciferase, 10K MLSCN set, TLR/RLR signaling modifier project, primary screen (AID 602276;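 active = inhibition at or above 50% at 10 µM; inactive = inhibition below 50%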;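 note: firefly luciferase from ISG56 promoter only with Renilla not read in this screen; 0% = Sendai virus plus DMSO and 100% = medium plus DMSO without virus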); conditions: HEK293 RL24 IRF3 luciferase reporter, at 10 µM, stronger effect = higher value
[8] = TLR3 IRF3 reporter activation blockers – cell-based, poly I:C stimulus, luciferase, 10K MLSCN set, primary screen (AID 602277;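 active = inhibition of the reporter signal at or above 50%; inactive = inhibition below 50%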); conditions: HEK293-TLR3 RL24 IRF3 luciferase reporter, at 10 µM, stronger effect = higher value

SMILES	cell count [1]	inhibition [1]	inhibition of aggregation [2]	nuclei count [2] [%]	inhibition [3]	nuclei count [3] [%]	fluorescence slope [4]	NADPH fluorescence slope [5]	slope [6]	inhibition [7]	inhibition [8]
CCCCOCP(=O)(CCCC)COCCCC	369	0% (inactive)	8.7% (inactive)	88.5	-35.3% (inactive)	100	-0.459 (inactive)	-8.4e-05 (inactive)	0.00748 (inactive)	11.3% (inactive)	22% (inactive)
CCCNS(=O)(=O)c1ccc(C(=O)NCC2CCCO2)cc1 (stereo not drawn)	482	2.6% (inactive)	-16.7% (inactive)	114	-95.5% (inactive)	114	-0.529 (inactive)	-4.9e-05 (inactive)	0.00794 (inactive)	10.8% (inactive)	20.7% (inactive)
O=C(CSc1nnc(CNC(=O)c2c(F)cccc2Cl)o1)c1ccccc1	672	-19.6% (inactive)	40.1% (active)	100	-111% (inactive)	123	-0.406 (inactive)	-5.2e-05 (inactive)	0.00534 (inactive)	3.28% (inactive)	18.3% (inactive)
O=C(CN1CCN(c2cccc(Cl)c2)CC1)N1CCCC1	330	-8.7% (inactive)	19.2% (inactive)	73	-69% (inactive)	87.6	-0.581 (inactive)	-1.8e-05 (inactive)	0.00658 (inactive)	-11.1% (inactive)	-35.4% (inactive)
COc1cccc(-c2noc(C3CCCN(C(=O)Cc4ccccc4)C3)n2)c1 (stereo not drawn)	276	-2.8% (inactive)	5.5% (inactive)	109	18.4% (inactive)	115	-0.609 (inactive)	-8.5e-06 (inactive)	0.00584 (inactive)	9.8% (inactive)	14.1% (inactive)
O=C(CN1C(=O)c2ccccc2S1(=O)=O)NCc1ccccn1	643	0% (inactive)	-6.2% (inactive)	90.1	5% (inactive)	119	-0.61 (inactive)	4e-06 (inactive)	0.00685 (inactive)	13.6% (inactive)	26.2% (inactive)
CCOc1ccc(C2C(C#N)=C(N)Oc3cc(C)n(Cc4ccco4)c(=O)c32)cc1OC (stereo not drawn)	746	2.4% (inactive)	9.6% (inactive)	74	-11.3% (inactive)	105	-0.491 (inactive)	-2e-05 (inactive)	0.00471 (inactive)	7.22% (inactive)	11.1% (inactive)
c1ccc(CCn2nnnc2C(c2cccs2)N2CCOCC2)cc1 (stereo not drawn)	675	-8.6% (inactive)	-16% (inactive)	124	-74.9% (inactive)	106	-0.488 (inactive)	-0.000173 (inactive)	0.00462 (inactive)	4.38% (inactive)	17.4% (inactive)
COc1ccccc1NC(=O)C1=C(C)Nc2nc(CCCO)nn2C1c1cccnc1 (stereo not drawn)	318	1.6% (inactive)	10.7% (inactive)	102	-30.7% (inactive)	114	-0.631 (inactive)	-3.9e-05 (inactive)	0.00626 (inactive)	6.83% (inactive)	5.25% (inactive)
COc1ccc(N2CCN(CCNC(=O)CCS(=O)(=O)c3cccc4nsnc34)CC2)cc1	747	-6.4% (inactive)	-23% (inactive)	101	15% (inactive)	109	-0.598 (inactive)	-3.9e-05 (inactive)	0.00466 (inactive)	16.8% (inactive)	15.8% (inactive)
N#CC1=C(SCC(=O)c2cc3ccccc3oc2=O)NC(=O)C(C#N)C12CCCC2 (stereo not drawn)	639	-36.2% (inactive)	14.2% (inactive)	104	-47.7% (inactive)	123	-0.493 (inactive)	-5.2e-05 (inactive)	0.00421 (inactive)	23% (inactive)	31.4% (inactive)
c1ccc(-n2ncc3c(NC4CCCCCC4)ncnc32)cc1	691	-0.3% (inactive)	3.1% (inactive)	115	-56.3% (inactive)	122	-0.547 (inactive)	-1.1e-06 (inactive)	0.007 (inactive)	-49.7% (inactive)	-136% (inactive)
Cc1nnc(SCC(=O)N2CC(=O)Nc3ccccc32)n1-c1ccccc1	502	-4.7% (inactive)	-14.7% (inactive)	102	-190% (inactive)	134	-0.483 (inactive)	-3.9e-05 (inactive)	0.00543 (inactive)	19.7% (inactive)	22.4% (inactive)
CN(C)/C=C1\N=C(c2ccc3c(c2)OCO3)OC1=O	462	15.8% (inactive)	-17.4% (inactive)	104	46.5% (inactive)	108	-0.451 (inactive)	1.5e-05 (inactive)	0.0038 (inactive)	-20.5% (inactive)	-55.4% (inactive)
O=C(Nc1ccc2c(c1)OCO2)C(c1ccc(Cl)cc1)N1CCN(C(=O)c2ccco2)CC1 (stereo not drawn)	359	-2.1% (inactive)	-23.2% (inactive)	102	-43.9% (inactive)	110	-0.47 (inactive)	-3.7e-05 (inactive)	0.00661 (inactive)	20.6% (inactive)	28.1% (inactive)
Nc1nonc1N1CCCCC1	437	-8.1% (inactive)	-6.7% (inactive)	107	27.5% (inactive)	104	-0.474 (inactive)	-4.6e-05 (inactive)	0.00308 (inactive)	4.11% (inactive)	26.3% (inactive)
CC(=O)Nn1c(C)nnc1-n1nc(C)cc1C	594	-9.2% (inactive)	11.6% (inactive)	94.1	-52.4% (inactive)	117	-0.474 (inactive)	-9.2e-05 (inactive)	0.00573 (inactive)	5.42% (inactive)	18.4% (inactive)
CCCC1(C(=O)OCC)NC(c2ccc(N(C)C)cc2)C2C(=O)N(c3ccc(F)cc3)C(=O)C21 (stereo not drawn)	505	-10% (inactive)	30.1% (inactive)	69.8	1.4% (inactive)	134	-0.398 (inactive)	1e-06 (inactive)	0.00411 (inactive)	8.99% (inactive)	23.9% (inactive)
O=C1CC(c2ccc(F)c(Br)c2)C2=C(CCCC2=O)N1 (stereo not drawn)	334	-6.7% (inactive)	-9.9% (inactive)	113	-63% (inactive)	108	-0.327 (inactive)	4e-06 (inactive)	0.00275 (inactive)	-0.311% (inactive)	26.9% (inactive)
CCCCOCCCNC(=O)c1cccs1	471	4.5% (inactive)	-4.3% (inactive)	103	-392% (inactive)	139	-0.443 (inactive)	-2.3e-05 (inactive)	0.00349 (inactive)	5.11% (inactive)	25.1% (inactive)
COc1ccc(-c2ccc(-c3noc(-c4ccccc4)n3)c(OC)n2)cc1	359	1.8% (inactive)	-12.7% (inactive)	84.2	5% (inactive)	88.8	-0.0356 (inactive)	-4.5e-06 (inactive)	0.0074 (inactive)	-7.23% (inactive)	-29.4% (inactive)
COc1ccc(C)cc1-n1nnnc1SCC(=O)Nc1cc(C)on1	452	2.5% (inactive)	-18% (inactive)	96.7	-330% (inactive)	150	-0.6 (inactive)	-3.5e-05 (inactive)	0.00592 (inactive)	2.92% (inactive)	12.5% (inactive)
CC1(C)NC(=O)N(CC(O)CN2CCCC2)C1=O (stereo not drawn)	317	-4.8% (inactive)	4.1% (inactive)	85.6	-48.6% (inactive)	72.8	-0.543 (inactive)	4.5e-05 (inactive)	0.00702 (inactive)	6.37% (inactive)	-4.68% (inactive)
CCN(CC)CCCNc1oc(-c2cccc(Cl)c2)nc1C#N	729	-11.9% (inactive)	-13.5% (inactive)	98.2	-37.9% (inactive)	112	-0.0368 (active)	-1.1e-05 (inactive)	0.00338 (inactive)	8.46% (inactive)	27.9% (inactive)
CNC(=O)c1ccc(N(Cc2ccccc2C)S(C)(=O)=O)cc1	710	-2.6% (inactive)	0.9% (inactive)	117	-40.6% (inactive)	116	-0.636 (inactive)	-4.1e-05 (inactive)	0.00383 (inactive)	11.8% (inactive)	11.4% (inactive)
COc1cc2c(cc1NC(=O)COC(=O)Cn1cnc3ccccc31)oc1ccccc12	403	7.7% (inactive)	-10.9% (inactive)	86.8	-2.1% (inactive)	110	-0.533 (inactive)	-2.6e-05 (inactive)	0.00618 (inactive)	20.9% (inactive)	9.12% (inactive)
CCOC(=O)C1CCN(c2c(NCCN3CCN(c4ccccc4)CC3)c(=O)c2=O)CC1	533	7.8% (inactive)	7.2% (inactive)	96.5	-115% (inactive)	95.9	-0.6 (inactive)	-1.7e-05 (inactive)	0.00543 (inactive)	1.01% (inactive)	28.4% (inactive)
Nc1nnnn1NCc1cccc(OCc2ccccc2)c1	582	-9.5% (inactive)	11.2% (inactive)	64.2	-2.2% (inactive)	137	-0.5 (inactive)	-2.7e-05 (inactive)	0.00425 (inactive)	5.03% (inactive)	-6.8% (inactive)
